Data published in PubChem BioAssay AID1030 (National Center for Advancing Translational Sciences (NCATS), 2008).
The campaign covered roughly 220,000 compounds. About 16,000 (7.3%) were called active. Roughly 25% stayed inconclusive and do not appear here. The call rests on the fitted dose curve; in most records, active means well fitted inhibition curve with a large enough effect (not every such curve was filed as active); inconclusive means small, poorly fitted or top-dose-only effect, or another doubt; inactive means no such curve, though single readings can be large or run the other way. The sample as a whole holds a higher share of actives than the screen did.

Biological target: Aldehyde dehydrogenase 1A1 (Homo sapiens) (UniProt P00352)
Assay: qHTS Assay for Inhibitors of Aldehyde Dehydrogenase 1 (ALDH1A1);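 on activity, negative = inhibition: plate controls were no enzyme wells and a reference inhibitor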
Conditions: Purified ALDH1A1, NADH fluorescence, propionaldehyde substrate; series mostly up to 75.3 µM; activity, negative = inhibition: at the top concentration
Potency means the concentration at half of the fitted maximal effect.

Sequence of Aldehyde dehydrogenase 1A1 (Homo sapiens) (P00352 whole entry, looked up): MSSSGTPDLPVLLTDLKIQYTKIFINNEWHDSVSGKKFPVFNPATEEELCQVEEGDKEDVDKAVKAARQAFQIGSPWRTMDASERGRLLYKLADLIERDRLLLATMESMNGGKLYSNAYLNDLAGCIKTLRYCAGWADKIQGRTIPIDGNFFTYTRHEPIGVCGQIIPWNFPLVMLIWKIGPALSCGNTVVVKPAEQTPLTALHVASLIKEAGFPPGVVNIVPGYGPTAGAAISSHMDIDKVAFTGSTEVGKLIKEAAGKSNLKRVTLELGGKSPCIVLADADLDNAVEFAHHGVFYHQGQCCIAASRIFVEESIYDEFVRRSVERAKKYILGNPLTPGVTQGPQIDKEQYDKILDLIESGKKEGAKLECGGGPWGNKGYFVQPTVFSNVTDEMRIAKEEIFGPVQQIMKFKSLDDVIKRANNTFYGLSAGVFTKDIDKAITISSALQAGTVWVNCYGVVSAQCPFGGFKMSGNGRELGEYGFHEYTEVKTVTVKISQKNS

activity, negative = inhibition, inactive:
CCN(CC)C(=O)c1sc(NC(=O)c2ccco2)c(C#N)c1C 2.09%, CC(=O)C1C(c2ccc(Cl)cc2)c2c(n[nH]c2C)CC1(C)O (centres undefined) 2.01%, CN(C)c1ccc(C(=S)N2CCN(C(=S)Nc3ccc(Cl)cc3)CC2)cc1 5.85%, O=C(CCNC(=O)Cn1ccc2ccccc2c1=O)NCCC1=CCCCC1 -8.45%, COc1ccc(C(=O)Nc2cccnc2)cc1C(=O)Nc1cccnc1 8.94%, CCn1c(SCC(=O)c2ccc3ccccc3c2)nnc1-c1cccs1 -10.3%, CCOC(=O)c1ccc(NC(=O)CSc2ncccn2)cc1 -10.2%, O=C(Nc1ccn(Cc2ccccc2)n1)c1cccc(F)c1 5.72%, CCC(=O)Nc1ccc(C(=O)N2CCN(C(=O)c3ccco3)CC2)cc1 -11.7%, Cc1nn(C)c(C)c1CN(C(=O)CCc1nnc(Cc2c[nH]c3ccccc23)o1)C(C)C 17%, NS(=O)(=O)c1ccc(N2C(=O)C3C4CC(C(Br)C4Br)C3C2=O)cc1 (centres undefined) 6.76%, COc1cccc(/C=N/NC(=O)c2cccc([N+](=O)[O-])c2)c1OS(=O)(=O)c1ccc(C)cc1 -5.06%, Cc1ccc(N2C(=O)SC(N(CC(=O)O)c3ccc(C)cc3)C2=O)cc1 (centres undefined) 15.4%, COc1ccc(C(=O)Nc2c(Cl)cc(Cl)cc2C(=O)N2CCC(C)CC2)cc1 5.74%, CCC1CO/C(=C(\C(=C(Cl)Cl)N2CCOCC2)[N+](=O)[O-])N1 (centres undefined) 10.2%, CCOC(=O)c1ccc(NC(=S)Nc2cc(C)cc(C)n2)cc1 8.93%, Cn1cccc1Cc1nnc(SCC(=O)NCCc2ccccc2)n1-c1ccc(F)cc1 -0.308%, CC1CCCC(NC(=O)c2cccc(N3CCCC3=O)c2)C1C (centres undefined) -7.12%, COc1cc(C(=O)N2C(=O)c3cccc(N)c3C2=O)cc(OC)c1OC -4.58%, COc1ccc(-c2nc(-c3ccccc3)oc2Nc2ccc3ccccc3c2)cc1 -9.62%, CCOC(=O)c1c(NC(=O)C2CC=CCC2C(=O)O)sc(C)c1CC (centres undefined) -0.959%, Cc1ccc(N2C(=O)C(NC(=O)c3c(F)cccc3F)(C(F)(F)F)C3=C2CC(C)(C)CC3=O)cc1 (centres undefined) -7.84%, Cc1cc(Cl)ccc1OCc1nc(-c2ccncc2)no1 6.39%, O=C(CCN1C(=O)C2C3C=CC(C3)C2C1=O)Oc1ccc2ccccc2c1 (centres undefined) -9.74%, CC(=O)Nc1ccc(Nc2nc3c(S(=O)(=O)c4ccc(C)c(C)c4)nnn3c3ccccc23)cc1 139%, Cc1cccc(NC(=S)Nc2ccc(Br)cc2)c1 -3.49%, O=C(C(=O)N1CCc2ccccc2C1)N1CCc2ccccc2C1 8.43%, COc1cccc(NC(=O)C(C)Oc2ccccc2)c1 (centres undefined) 2.31%, COc1cccc(CC2(CO)CCCN(CC3=Cc4cc(OC)ccc4OC3)C2)c1 (centres undefined) -12.6%, CCCCc1ccc(NC(=S)NCCCN2CCOCC2)cc1 -12.3%, O=C(CN(CC1CCCO1)C(=O)CNS(=O)(=O)c1ccc(F)cc1)NCc1ccco1 (centres undefined) 4.66%, CCOc1ccc(-c2nnn(CC(=O)N3CCN(c4ccc(OC)cc4)CC3)n2)cc1OCC 2.88%, COc1cccc(Cn2c(=O)c(-c3cc(F)cc(F)c3)nc3cnc(OC)nc32)c1 -9.66%, COc1ccc(C(=O)N/N=c2\oc3ccccc3cc2C(N)=O)cc1 -1.79%, CCCCNC(=O)CCNC(=O)c1ccc(C(C)(C)C)cc1 -13.2%, C=C(C(C)=O)C(O)c1ccc([N+](=O)[O-])cc1 (centres undefined) -8.28%, Cc1nc(Nc2ccc(S(=O)(=O)N3CCCC3)cc2)c2nnn(Cc3ccccc3)c2n1 5.63%, O=C(O)COc1c(Cl)cc(Cl)c2cccnc12 -8.71% [at 13.5 µM], O=C(NC1CCCCC1)c1cc([N+](=O)[O-])ccc1N1CCOCC1 -8.05%, CC(Sc1nc2cc(Cl)ccc2s1)C(=O)Nc1ccc2c(c1)OCO2 (centres undefined) -1.3%, C/C(=N\NC(=O)c1cccnc1)c1ccc(-n2ccnc2)cc1 8.66%, Cc1ccc(C(=O)Cn2cccn2)cc1 -4.42%, O=C(c1cc(=O)c2ccccc2o1)N1CCN(c2ccccc2)CC1 -7.27%, O=C(Nc1ccc(F)cc1)C1CCN(C(=O)c2ccc([N+](=O)[O-])cc2)CC1 0.407%, N#Cc1ncc(C(F)(F)F)cc1Oc1cccnc1 10.8%, CCOc1cccc(C(=O)Nc2cccnc2)c1 13.5%, Cc1ccc(C)c(Cn2cnc3c(oc4ccccc43)c2=O)c1 2.37%, O=C(Cn1c2[n+](c3ccc(C(F)(F)F)cc31)CCCCC2)Nc1c(F)cccc1F -14.3%, CCC(C)CN1CCC(CO)(Cc2ccccc2Cl)CC1 (centres undefined) 6.32%, CCCc1nc2ccccc2c(C(=O)OCC(=O)c2ccc3c(c2)NC(=O)CO3)c1CC 9.72%, CC1CCN(S(=O)(=O)c2ccc(S(=O)(=O)NCc3cccnc3)cc2)CC1 -2.72%, CCN(CC)C(=O)Oc1ccc(OC(=O)N(CC)CC)cc1 -3.17%, CCc1nnc(NC(=O)CSc2nc3ccccc3c(=O)n2CCCOC)s1 -2.48%, COc1ccc(CC2(CO)CCN(Cc3cnn(C)c3)CC2)cc1 13.9%, COC(=O)Cc1c(O)ccn(Cc2cccc(C(F)(F)F)c2)c1=O -4.24%, CCn1c(CSc2nc(C)cc(C)n2)nnc1SCC(N)=O -4.65%, Nc1ccc(C(=O)OCC(=O)NC2CCCc3ccccc32)cc1[N+](=O)[O-] (centres undefined) 3.62%, COC(=O)CC1=NN(c2nc(C)cc(C)n2)C(=O)C1 2.76%, O=C(O)c1ccc(Cl)c(S(=O)(=O)Nc2ccccc2Cl)c1 0.312%, Cc1cccc(COc2ccccc2/C=N/Nc2ccc([N+](=O)[O-])cc2)c1 -2.85%, COc1cc(S(=O)(=O)N2CCOCC2)ccc1NC(=O)COc1ccc(N(C)S(=O)(=O)c2ccc(C)cc2)cc1 11.5%, O=C(NCC1COc2ccccc2O1)C1(c2ccccc2)CCCC1 (centres undefined) -5.04%, CCc1ccc(Oc2coc3cc(OC(=O)c4cc5ccccc5oc4=O)ccc3c2=O)cc1 1.39%, CCOC(=O)c1ccccc1NC(=S)N1CCC(C(N)=O)CC1 -8.79%, CN1CCN(S(=O)(=O)c2cccc(C(=O)N3CCc4ccccc43)c2)CC1 -2.83%, COc1ccc(C(=O)Nc2ccccc2C(=O)N/N=C/c2ccc(O)c(OC)c2)cc1 3.47%, Fc1ccccc1COc1ccccc1CNCc1ccncc1 8.32%, NS(=O)(=O)c1ccc(NC(=O)COC(=O)c2ccco2)cc1 1.15%, c1ccc2nc(C3=NCCN3)cnc2c1 -9.53%, CCN(CC)S(=O)(=O)c1cccc(C(=O)Nc2ccccc2)c1 -7.46%, CCC(C)(C)NC(=O)C(c1ccccn1)N(C(=O)c1csnn1)c1ccccc1 (centres undefined) 0.639%, CN(C)C(CNC(=O)c1ccc(S(=O)(=O)NCc2ccco2)cc1)c1ccccc1 (centres undefined) 11.2%, NC1CCN(O)C1=O (centres undefined) -6.54%, OCC1(Cc2ccccc2C(F)(F)F)CCN(Cc2cccc3cnccc23)CC1 -3.56%, O=C(Cc1cccc2ccccc12)NCCC1=CCCCC1 -7.28%, O=C(Nc1ccc2c(c1)CCC2)c1ccc(Br)s1 -8.83%, Cn1nnc(NC(=O)CSc2ncn[nH]2)n1 3.76%, CCOC(=O)c1sc(NC(=O)CSc2n[nH]c(CC)n2)nc1C -0.18%, COc1ccc(N2C(=O)C(O)C2c2ccc(C)cc2)cc1 (centres undefined) -1.47%, O=C(CC1NCCNC1=O)Nc1cc(Cl)cc(Cl)c1 (centres undefined) 1.99%, COc1ccc(CCn2ccc(O)c(Cc3ccc(Cl)cc3Cl)c2=O)cc1OC 1.64%, C=CCN1c2ccccc2[C@]23C[C@@H](C(=O)OC)N(S(=O)(=O)c4ccc([N+](=O)[O-])cc4)C2=NC(C(=O)OC)=C(C(=O)OC)[C@H]13 -3.11% [at 13.5 µM], CCOC(=O)CSc1nc(C)cc2c1C(=O)OC2 -2.92%, CCCc1[nH]nc2c1C(c1c(C)nn(-c3ccccc3)c1Cl)C(C#N)=C(N)O2 (centres undefined) -7.97%, CCC(=O)NCc1cc(-c2nn(C)c(=O)c3ccccc23)ccc1OC -15.6%, O=C(/C=C/c1cc2c(cc1Br)OCO2)NCc1ccc(Cl)cc1 -10.2%

Potency, inactive:
CC1=C2[C@@H](O)[C@H]([C@@H](C)C(=O)NCCC(C)C)CC[C@@]2(C)C=CC1=O

Potency, active:
CCn1cc(C(=O)NCC2CCCO2)c(=O)c2cc(S(=O)(=O)N3CCCCC3)ccc21 (centres undefined) 15.8 µM, N#Cc1ccccc1-n1c(N)c(C(=O)N2CCCC2)sc1=S 11.2 µM, O=C1C(=O)N(CCN2CCOCC2)C(c2ccccn2)/C1=C(/O)c1ccc(Cl)cc1 (centres undefined) 12.6 µM, COc1ccc(C(C)=O)cc1CSc1nc2nc(C)cc(C)n2n1 20 µM, CCOc1ccccc1/C=c1\sc2nc(-c3ccco3)nn2c1=O 28.2 µM, COc1ccc(-c2nc(N)sc2C2(O)C(=O)Nc3c(Br)cc(F)cc32)cc1OC (centres undefined) 11.2 µM, CCC(c1nnnn1Cc1ccco1)N(CCc1ccccc1)Cc1cc2cccc(C)c2[nH]c1=O (centres undefined) 7.94 µM, COc1ccc(CNC(=O)CCCn2nc(C)c([N+](=O)[O-])c2C)cc1 12.6 µM, O=C1C(c2[nH]c3ccccc3c2O)=Nc2ccccc21 15.8 µM, CC1CCN(C(=S)c2cccc(O)c2)CC1 31.6 µM, Cc1ccc(S(=O)(=O)N2CCC(C(=O)OCC(=O)N3CC(=O)Nc4ccccc43)CC2)cc1 12.6 µM, Cn1c(-c2ccc(F)cc2)cnc1SCC(=O)NCc1ccco1 22.4 µM, C/C(=C\c1ccco1)C1Nc2cccc3cccc(c23)N1 10 µM, Cc1cnc(C(=O)OCC(=O)N2CCc3ccccc32)cn1 3.16 µM, Cc1oc(-c2ccccc2Cl)[n+]([O-])c1C 22.4 µM, COc1ccc(S(=O)(=O)Nc2ccc(S(=O)(=O)N3CCCCC3)cc2)cc1OC 0.562 µM, N#CC1=C(N)Oc2n[nH]c(CSc3ccccc3)c2C12C(=O)Nc1ccccc12 (centres undefined) 10 µM, COc1ccc(N2C(=O)CC(Sc3n[nH]c(-c4ccc(C)cc4)n3)C2=O)cc1 (centres undefined) 0.794 µM, O=C(/C=C/Sc1ncn[nH]1)c1ccc(Cl)cc1 8.91 µM, COc1ccc(C)cc1-n1nnnc1SCC(=O)c1cc(C)n(Cc2ccco2)c1C 15.8 µM, CCOC(=O)C1C(c2ccc(Cl)cc2)NC(=S)NC1(O)C(F)(F)F (centres undefined) 7.94 µM, O=c1c(Cl)c(NCc2ccc(F)cc2Cl)cnn1C12CC3CC(CC(C3)C1)C2 15.8 µM
